{
  "source": "PubChem BioAssay AID778",
  "about": "(Sanford-Burnham Center for Chemical Genomics, 2007)",
  "note": "In all, about 96,000 compounds went through this assay and about 20,000 (21%) were called active. The list is a sample of the results. Values without a mark were called inactive.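 The calls were made as follows: active = CYP2C19 inhibition above a set limit at 5 µM in the primary screen (cut at about 50% in these data); inactive = the rest.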",
  "data": [
    {"target": "Cytochrome P450 2C19 (Homo sapiens) (UniProt P33261)", "sequence (P33261 whole entry, looked up)": "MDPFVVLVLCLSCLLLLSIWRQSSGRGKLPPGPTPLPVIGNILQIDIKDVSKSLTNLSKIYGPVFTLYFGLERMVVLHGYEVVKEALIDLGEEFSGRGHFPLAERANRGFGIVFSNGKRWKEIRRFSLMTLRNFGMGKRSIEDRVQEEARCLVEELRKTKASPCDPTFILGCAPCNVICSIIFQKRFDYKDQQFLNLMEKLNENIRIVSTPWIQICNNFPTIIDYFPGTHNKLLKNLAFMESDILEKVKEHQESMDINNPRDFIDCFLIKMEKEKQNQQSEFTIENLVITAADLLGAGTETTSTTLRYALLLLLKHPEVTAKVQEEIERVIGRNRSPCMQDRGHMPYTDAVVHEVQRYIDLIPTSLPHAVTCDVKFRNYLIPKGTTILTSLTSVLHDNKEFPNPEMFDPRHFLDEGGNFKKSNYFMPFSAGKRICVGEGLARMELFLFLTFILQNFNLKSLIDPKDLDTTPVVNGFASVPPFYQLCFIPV", "assay": "blockers of cytochrome P450 2C19 activity – biochemical, luminescence, ADME assay, primary screen (AID 778);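 also: plate controls were negative control wells for no effect and 2.5 mM tranylcypromine positive control for full effect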", "details": "CYP2C19 Supersomes, luciferin-H EGE luminescence, 30 min; at 5 µM; active compounds read high", "values": [
      {"compound": "CCN(CC)c1nc(-c2ccccc2)cc(C(F)(F)F)c1C#N", "inhibition": "11.4%"},
      {"compound": "CCOC(=O)C1=C(CSc2nnnn2C)N(C)C(=O)NC1c1ccccc1", "note": "(stereo unspecified)", "inhibition": "79.5% (active)"},
      {"compound": "Cc1ccc(C)c(S(=O)(=O)n2cnc3ccccc32)c1", "inhibition": "-11.2%"},
      {"compound": "COc1ccccc1N1CC(O)=C(c2nc3ccccc3s2)C1=N", "inhibition": "50.8% (active)"},
      {"compound": "CCOc1ccccc1N(CC(=O)Nc1ccccc1C(=O)OC)S(C)(=O)=O", "inhibition": "14.5%"},
      {"compound": "COc1ccc(NC(=O)/C(Cl)=C(/Cl)S(=O)Cc2ccc(C)cc2)cn1", "note": "(stereo unspecified)", "inhibition": "33.8%"},
      {"compound": "Cn1cnc2c1c(=O)n(Cc1c(Cl)cccc1Cl)c(=O)n2C", "inhibition": "49.5%"},
      {"compound": "COc1ccc(NC(=O)C2CCCN(S(=O)(=O)c3cccc4cccnc34)C2)cc1", "note": "(stereo unspecified)", "inhibition": "17.5%"},
      {"compound": "C/C(Cl)=C\\Cn1c(Nc2cccc(C)c2)nc2c1c(=O)n(C)c(=O)n2C", "inhibition": "-5.6%"},
      {"compound": "CNC(=O)CSc1nnnn1-c1ccc(C)cc1C", "inhibition": "49.1%"},
      {"compound": "COc1ccc(Cl)cc1C(=O)NCC#N", "inhibition": "-3.6%"},
      {"compound": "O=C(NCc1ccco1)c1cc2sccc2n1Cc1ccc(F)cc1", "inhibition": "32.8%"},
      {"compound": "O=C1NC(c2cc3c(cc2Cl)OCO3)Oc2ccccc21", "note": "(stereo unspecified)", "inhibition": "55.5% (active)"},
      {"compound": "COc1ccc(Cl)cc1S(=O)(=O)Nc1cccc(C(=O)O)c1", "inhibition": "13.4%"},
      {"compound": "COc1ccc(/C(O)=C2/C(=O)C(=O)N(c3nc(C)c(C)s3)C2c2ccco2)cc1", "note": "(stereo unspecified)", "inhibition": "58.8% (active)"},
      {"compound": "CCOc1ccccc1N=C1NC(=O)CS1", "inhibition": "-12.1%"},
      {"compound": "O=C(CCN1C(=O)c2ccccc2C1=O)NCCN1CCOCC1", "inhibition": "-17.4%"},
      {"compound": "CCC(=O)Oc1cccc(C(=O)Nc2ccc(-c3nnc(-c4ccco4)o3)cc2)c1", "inhibition": "48.6%"},
      {"compound": "COc1ccc(N2CCN(Cc3cc(=O)oc4ccc5ccccc5c34)CC2)cc1", "inhibition": "12.4%"},
      {"compound": "COc1ccc(Cc2nnc(NS(=O)(=O)Cc3ccccc3)s2)cc1", "inhibition": "9%"},
      {"compound": "CCN(CC)C(=O)N1CCN(C(=O)c2ccc(C)cn2)CC1", "inhibition": "4.3%"},
      {"compound": "CCOC(=O)N1CCN(C(=O)COc2ccc(Br)cc2)CC1", "inhibition": "59.1% (active)"},
      {"compound": "O=C(Oc1ccc2c(c1)CCC2)N1CCOCC1", "inhibition": "11.1%"},
      {"compound": "COc1ccc(-n2c(Cc3cccn3C)nnc2SCC(=O)Nc2cc(C)cc(C)c2)cc1", "inhibition": "20.6%"},
      {"compound": "Cc1ccc(SCC2=NNC(=O)C2)cc1", "inhibition": "7.6%"},
      {"compound": "Cn1ccs/c1=N\\S(=O)(=O)c1ccc(C(C)(C)C)cc1", "inhibition": "65% (active)"},
      {"compound": "CCCCNC(=O)c1onc(CSc2cccc(OC)c2)c1C(=O)O", "inhibition": "12.9%"},
      {"compound": "CCN(C(=O)CSc1ncn[nH]1)c1cccc2ccccc12", "inhibition": "63.2% (active)"},
      {"compound": "Fc1ccccc1CCNc1nnnn1-c1ccccc1", "inhibition": "73.1% (active)"},
      {"compound": "CCCC1C(c2ccccc2)C(C#N)(C#N)C2(C#N)CC1(N)NC2=O", "note": "(stereo unspecified)", "inhibition": "5%"},
      {"compound": "CCOc1nc(NCCN2CCOCC2)nc(Nc2ccc(C)cc2)n1", "inhibition": "11.1%"},
      {"compound": "COc1ccc(-c2nc(-c3ccccc3)no2)c(OC)c1", "inhibition": "12.8%"},
      {"compound": "COc1ccc(Nc2cc(C)nc(-n3nc(C)cc3C)n2)cc1", "inhibition": "46%"},
      {"compound": "COc1cc(C2C(C(=O)c3ccc(C)o3)=C(O)C(=O)N2Cc2cccnc2)ccc1O", "note": "(stereo unspecified)", "inhibition": "-12.6%"},
      {"compound": "CCCc1ccc(-c2c(C)sc(NC(=O)c3ccnn3C)c2C#N)cc1", "inhibition": "23.9%"},
      {"compound": "CC(C)(C)n1nc2c(c1NC(=O)c1ccc(S(=O)(=O)N3CCCC3)cc1)CS(=O)C2", "note": "(stereo unspecified)", "inhibition": "10.7%"},
      {"compound": "CN(C)c1ccc(CNC2C3CC4CC(C3)CC2C4)cc1", "note": "(stereo unspecified)", "inhibition": "75.5% (active)"},
      {"compound": "CCOC(=O)c1sc(/N=C/Nc2nc(C)c(C(=O)OCC)s2)nc1C", "inhibition": "7.2%"},
      {"compound": "Cn1c(Cc2cccc3ccccc23)nnc1SCC(=O)N1CCN(c2cccc(Cl)c2)CC1", "inhibition": "12%"},
      {"compound": "Cc1ccc(Cc2cnc(NC(=O)/C(C#N)=C/c3ccc(-c4cccc([N+](=O)[O-])c4)o3)s2)cc1", "inhibition": "-3.9%"},
      {"compound": "COC(=O)Nc1c(C)n(C)n(-c2ccccc2)c1=O", "inhibition": "-13.8%"},
      {"compound": "COc1ccc(C(=O)Nc2ccc(CN3CCOCC3)cc2)cc1", "inhibition": "16.2%"},
      {"compound": "NS(=O)(=O)c1ccc(NS(=O)(=O)/C=C/c2ccccc2)cc1", "inhibition": "38.8%"},
      {"compound": "CN(C)c1ccc(/C=C2\\NC(=S)N(Cc3ccccc3)C2=O)cc1", "inhibition": "57.6% (active)"},
      {"compound": "COc1cccc(C(=O)c2cc3ccc(O)cc3oc2=O)c1", "inhibition": "83.3% (active)"},
      {"compound": "COc1ccc(/C=N/Nc2nc3ccccc3o2)cc1OC", "inhibition": "-0.5%"},
      {"compound": "CCOc1cc(N2CCOCC2)c(OCC)cc1NC(=O)COC(=O)[C@H](Cc1c[nH]c2ccccc12)NC(C)=O", "inhibition": "-4.2%"},
      {"compound": "O=C1c2ccccc2C(=O)c2c1cccc2N1CCN(Cc2ccccc2)CC1", "inhibition": "13.4%"},
      {"compound": "CCN1CCCC1CNC(=O)c1cc2c(=O)n(C)c3ccccc3c2n1C", "note": "(stereo unspecified)", "inhibition": "-9.3%"},
      {"compound": "O=C(NCCCNCc1ccccc1)c1ccc(/C=N/O)nc1", "inhibition": "-13.4%"},
      {"compound": "CCC(C)n1[nH]c(=O)c2c(C)cc(C)nc21", "note": "(stereo unspecified)", "inhibition": "10.9%"}
    ]}
  ]
}
